# Bioassay records from PubChem BioAssay.
# Only some compounds are listed: those with a hit (about 8.8% of all), similar ones and a draw of the others.
# ALDH1A1 inh: blocks purified human ALDH1A1 activity | Potency, µM (highest dose often 75.3 µM), without a hit: top-dose activity, negative = inhibition, actives largely listed as inhibitors | 7.3% of 220,000 active | Purified ALDH1A1, NADH fluorescence, propionaldehyde substrate;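 also: plate controls were no enzyme wells and a reference inhibitor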
# Target sequence (P00352 whole entry, looked up): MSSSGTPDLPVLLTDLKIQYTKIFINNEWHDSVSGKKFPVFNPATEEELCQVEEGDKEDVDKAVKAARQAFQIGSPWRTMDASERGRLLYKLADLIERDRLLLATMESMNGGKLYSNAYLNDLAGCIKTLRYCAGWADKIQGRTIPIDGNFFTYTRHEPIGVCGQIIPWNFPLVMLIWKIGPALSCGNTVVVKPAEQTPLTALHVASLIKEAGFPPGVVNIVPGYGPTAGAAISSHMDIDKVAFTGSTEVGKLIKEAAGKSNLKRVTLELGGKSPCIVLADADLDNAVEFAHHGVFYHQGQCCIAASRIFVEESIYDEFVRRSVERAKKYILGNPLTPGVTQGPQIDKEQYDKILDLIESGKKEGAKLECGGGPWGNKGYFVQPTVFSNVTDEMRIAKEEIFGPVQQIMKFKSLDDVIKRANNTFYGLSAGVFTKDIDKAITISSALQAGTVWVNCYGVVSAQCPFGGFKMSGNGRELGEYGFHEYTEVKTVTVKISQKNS
# HttQ103 aggreg: inhibitors of mutant huntingtin aggregate formation in PC12 cells; 1.1% of 220,000 active; PC12 HttQ103-GFP aggregates, Acumen cytometry, 40 h; Potency, µM (series often up to 46.1 µM), for the others: at the highest dose activity change, negative = inhibition, most hits filed as inhibitors; AID 1688; active = well fitted curve in the direction sought with a large enough effect; inconclusive = small, poorly fitted or top-dose-only effect, or another doubt; inactive = no such curve, though single readings can be large; an effect the other way counts as inactive or inconclusive; also: % is scaled to controls: 0 for no effect and ±100 for the full control effect; nearly all actives have a fitted effect of over 60% in size
#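 Multiplexed with ATP-based cell death, this channel scores GFP aggregates in PC12 cells expressing inducible HTTex1-Q103-GFP. Induction used 100 nM tebufenozide; compounds were tested in concentration series.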
# HTT ATP protect: Huntington cell model cytoprotection by ATP luminescence; PC12 HTT-Q103 induced, cytoprotection, ATP luminescence, 40 h; Potency, µM (doses to about 56.4 µM), for the others: cytoprotection (ATP increase), actives largely listed as activators; 0.14% of 230,000 active; active = well fitted curve in the direction sought with a large enough effect; inconclusive = small, poorly fitted or top-dose-only effect, or another doubt; inactive = no such curve, though single readings can be large; an effect the other way counts as inactive or inconclusive; also: % of control where 0% means no effect; nearly all actives have a fitted effect of over 45% in size
#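 Cells were plated at 1500 per well in phenol red-free DMEM with 5% equine and 5% calf serum. Tebufenozide (100 nM final) and compounds were added, then ATPlite reagent, and luminescence was read.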
# Lamin A splicing: LMNA splicing modulation | HeLa LMNA splicing GFP/RFP minigene ratio, 48 h | Potency, µM (doses to about 46.1 µM), for inactives: at the top dose ratio change, negative = inhibition, most hits filed as inhibitors | 0.01% of 200,000 active | AID 1487; active = well fitted inhibition curve with a large enough effect in the signal ratio, with a control signal flat, not every such curve was filed as active; inconclusive = small, poorly fitted or top-dose-only effect, or effect the other way, or a change in a side signal; the % refers to the signal ratio; also: % is scaled to controls: 0 for no effect and ±100 for the full control effect
#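 S3 HeLa cells stably expressing lamin A-EGFP splicing minigene plus DsRed2, 600 cells/well, 48 h compound exposure at 37C. Laser-scanning cytometry; analysed as GFP (500-530 nm)/RFP (575-640 nm) total intensity ratio; 0.5% DMSO vehicle.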
# HPGD inh: inhibitors of human 15-hydroxyprostaglandin dehydrogenase (HPGD); 4.3% of 150,000 active; AID 894; P15428; Potency, µM, for inactives: at the top dose activity change, negative = inhibition, most hits filed as inhibitors; purified HPGD, NADH fluorescence kinetic, PGE2 substrate; also: % is scaled to controls: 0 for no effect and ±100 for the full control effect
# Target sequence (P15428 whole entry, looked up): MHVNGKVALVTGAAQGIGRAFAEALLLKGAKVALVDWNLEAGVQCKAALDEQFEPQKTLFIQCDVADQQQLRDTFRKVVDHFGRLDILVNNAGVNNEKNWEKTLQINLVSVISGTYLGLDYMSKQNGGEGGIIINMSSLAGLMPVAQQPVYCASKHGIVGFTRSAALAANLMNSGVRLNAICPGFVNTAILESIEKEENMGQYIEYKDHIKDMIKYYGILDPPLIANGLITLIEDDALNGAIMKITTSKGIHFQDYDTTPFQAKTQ
#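 NADH formation kinetics: reaction with 30 uM PGE2 and 1 mM NAD+ (final), 20 nM enzyme, Tris-HCl pH 8 with Tween 20, after 15 min compound preincubation at room temperature. Fluorescence change, last versus first of five reads.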
# An asterisk follows results filed as active; ? = inconclusive; . = no result shown; [ ] = dose if it differs, or a comment. Unless noted, calls follow the shape of the dose curve; as a rule, active = well fitted inhibition curve with a large enough effect (not every such curve was filed as active); inconclusive = small, poorly fitted or top-dose-only effect, or another doubt; inactive = no such curve, though single readings can be large or run the other way. Potency is read from the fitted curve at half-maximal effect.
SMILES,ALDH1A1 inh,HttQ103 aggreg,HTT ATP protect,Lamin A splicing,HPGD inh
O=C(O)c1ccccc1SC1CC(=O)N(c2ccc3c(c2)OCO3)C1=O (configuration not stated),1.26µM*,-7.9%,11.5%,?,.
N#CC1=C2SCN(Cc3ccco3)CN2C(=O)CC1c1ccccc1F (configuration not stated),10µM*,5.0%,13.8%,3.2%,17.8µM*
O=C(NCc1cccnc1)C(=O)NCC1OCCCN1S(=O)(=O)c1ccccc1 (configuration not stated),?,6.3%,17.3%[10 µM],-8.6%,0.2%
COc1ccccc1-n1cnnc1SCC(=O)c1c[nH]c2ccccc12,10µM*,4.2%,-19.8%[10 µM],-10.2%,-14.2%
COc1ccccc1/C=C/C=N/NC(=O)c1cccs1,.,-2.7%[9.22 µM],1.3%[10 µM],.,.
O=C(NCc1cccnc1)c1ccccc1-c1nc(-c2ccccc2)no1,20µM*,-23.7%,-68.0%,.,.
CCn1cc(Cl)c(C(=O)Nc2ccccc2C(N)=O)n1,13.4%,-0.2%,-65.1%,.,.
CC1=NN(c2ccccc2)C(=O)C1/C=C1\NC(=S)NC1=O (configuration not stated),12.6µM*,11.1%,-133.7%,.,.
C/C(=N/O)c1ccc2cc(Br)c3ccccc3c2c1,-8.6%[13.5 µM],.,-4.4%[10 µM],.,-3.5%
Cc1ccc(S(=O)(=O)N(CC(=O)NCCSCc2ccco2)c2ccc(F)cc2)cc1,28.2µM*,-8.4%,-12.9%,.,.
CCc1ccc(CNC(=O)c2ccc3c(c2)nc2n3CCCCC2)cc1,.,.,.,0.1%[46 µM],.
CC(CCC(=O)O)(c1cc(Br)c(O)c(Br)c1)c1cc(Br)c(O)c(Br)c1,7.6%[13.5 µM],.,-12.5%[10 µM],.,-10.9%
Cc1cccc(-n2ncc(C(=O)N3CCN(C4CCCCC4)CC3)c2C2CCN(C(=O)OC(C)(C)C)CC2)c1,.,.,.,-14.7%[46 µM],.
CCn1c(N)c(C(=O)N2CCOCC2)sc1=S,-13.6%,-8.5%,-20.6%,?,.
O=C(Cn1c(=O)[nH]n(-c2ccccc2)c1=O)N1CCCc2ccccc21,-8.0%,1.26µM*,-20.1%[10 µM],2.0%,-5.7%
O=C(Cn1nnc(-c2ccccc2)n1)N/N=C/c1cc([N+](=O)[O-])ccc1O,?,6.8%,0.6%[10 µM],-10.6%,14.1µM*
CC(=O)N(C(C)=O)c1ncc2c([nH]c3ccccc32)c1C#N,?,3.16µM*,-4.6%,8.4%,?
Cc1ccc(S(=O)(=O)N/N=C/c2cc(Br)c(C)o2)cc1,5.62µM*,?,17.8%,25.0%,-26.1%
Cc1cc2nnc(SCC(=O)OC(C)C)n2c2ccccc12,?,3.98µM*,-95.4%[10 µM],7.0%,-25.2%
O=C(c1ccco1)N1CCCN(Cc2nc(-c3ccc4c(c3)OCO4)no2)CC1,22.4µM*,-9.1%[9.22 µM],18.4%[10 µM],?,.
COC(=O)c1ccc(Cn2c(=O)cc(C(F)(F)F)c3c(C)nn(C)c32)cc1,.,.,.,1.4%[46 µM],.
O=c1c(-c2cc(F)cc(F)c2)nc2cncnc2n1-c1ccccc1,12.6%,.,-69.1%,1.1%,.
O=C(CSc1nnnn1C1CCCCC1)NNC(=O)c1ccco1,4.74µM*,-2.8%[9.22 µM],-0.8%[10 µM],.,.
COc1cc2oc(=O)c3c4c(cc5ccc(c1CCN(C)C)c2c53)OCO4,?,.,-87.6%,.,-12.1%
CC(C)C(=O)OC1=CN(Cc2ccccc2)S(=O)(=O)c2ccccc21,.,.,.,22.4%[46 µM],.
SMILES,ALDH1A1 inh,HttQ103 aggreg,HTT ATP protect,Lamin A splicing,HPGD inh
COc1ccc(C(C)=O)cc1COC(=O)c1ccc(N)c([N+](=O)[O-])c1,10µM*,0.4%,-22.4%,-8.9%[46 µM],.
C[C@H](N)c1nnc(SCc2c(Cl)cccc2Cl)o1,-4.0%,-6.3%,-10.0%,-2.4%,31.6µM*
Cc1nnc(SCC(=O)N2CCN(Cc3ccccc3)CC2)s1,-10.0%,-0.5%,2.3%[0.074 µM],14.9%,-3.1%
C[C@@H](C(=O)Nc1ccc2ccccc2c1)[C@@H]1C[C@@]1(C)[C@@H](NS(=O)(=O)c1ccc(-c2ccccc2)cc1)c1ccccc1,2.0%,.,9.5%,.,-13.7%
CCOC(=O)c1c(NC(=O)Nc2ccccc2)sc(C)c1C,-15.9%,5.7%,-24.3%,1.4%,-8.9%
CCNC(=O)c1sc(=S)n(CC)c1N,?,-0.4%,-3.4%,8.0%,17.8µM*
CCOc1ccc(/C=C(\C#N)C(=O)NCC2CCCO2)cc1OCC (configuration not stated),28.2µM*,3.6%,27.1%[10 µM],-28.3%,-23.6%
COc1cc(SC)ccc1C(=O)NCc1ccccc1,?,9.7%,22.5%[10 µM],-11.0%,25.1µM*
CC1(C)C[C@](C)(C(=O)c2ccccc2)C=C1c1ccccc1,4.9%,.,0.5%,.,-7.0%
COc1ccc2c(c1)O/C(=C\c1sccc1C)C2=O,-4.5%,-9.2%,-1.2%[10 µM],-2.5%,-26.0%
O=C1C(=C2SCCCS2)CC/C1=C\c1ccc(F)cc1,4.8%,-4.2%,-105.3%,14.1%,-6.9%
O=C1/C(=C\c2ccco2)SC(=S)N1c1ccccc1,8.91µM*,12.5%,.,1.1%,-19.0%
NCC[C@H]1CCC[C@H](CCN)N1,.,.,2.2%[1.9 µM],.,.
CCCCCNC(=O)c1ccc2c(=O)[nH]c3c(C(=O)NCC4CCCO4)sc(=S)n3c2c1 (configuration not stated),?,-19.5%,0.1%,-0.6%,11.2µM*
COc1ccc(/C=N/NC(=O)CCC(=O)Nc2ccccc2)cc1OC,11.8%,12.5%,-6.7%[10 µM],-16.3%,-8.0%
Cc1c(Br)c([N+](=O)[O-])nn1CCCC(=O)Nc1sc2c(c1C#N)CCC2,10µM*,3.0%,9.6%[10 µM],?,12.6µM*
CCN1CCN(C(=O)CN(c2ccc(F)c(Cl)c2)S(C)(=O)=O)CC1,-7.8%,-5.7%,.,.,.
COc1ccc(N=N/C(=C\O)C(=O)c2ccco2)cc1,7.94µM*,-9.6%,14.0%[10 µM],-12.9%[46 µM],.
Cc1ccccc1-c1noc(-c2ccccc2C(=O)NCc2ccco2)n1,14.1µM*,15.4%[9.22 µM],0.5%[10 µM],.,.
COc1cccc(/C=N/NC(=O)C(C)n2nc(C)c([N+](=O)[O-])c2C)c1O (configuration not stated),16.3%,15.8µM*,-61.8%[10 µM],?,-10.7%
Cc1ccc(CCNC(=O)c2ccc3c(c2)N(Cc2cccc(Cl)c2)C(=O)c2ccccc2S3(=O)=O)cc1,.,.,.,-5.3%[46 µM],.
O=C(COC(=O)Cc1ccccc1F)Nc1ccc(Cl)cn1,12.6µM*,-4.2%,-19.3%,?,.
Cc1ccc(-c2cc(C(=O)Nc3ccc4c(c3)OCCO4)c3ccccc3n2)cc1,2.5%,10.4%,12.6%[10 µM],-9.4%,-0.5%
Cc1cccc(C)c1OCCn1nc(C(=O)O)c2ccccc2c1=O,0.5%,-7.9%,-11.8%,-24.1%,-20.4%
